Several values for one entry are separate records, joined by “and”; a condition that tells them apart may be missing. Identical values can stand only once. Records with an inconclusive call do not appear. A number with no mark means an inactive call. Activity calls are given as the source filed them. The call rests on the fitted dose curve; in most records, active means well fitted curve in the direction sought with a large enough effect; inconclusive means small, poorly fitted or top-dose-only effect, or another doubt; inactive means no such curve, though single readings can be large; an effect the other way counts as inactive or inconclusive.

Experiment [1] deals with MCC-13. Description: qHTS assay to identify novel small-molecules to repurpose for Merkel cell carcinoma treatment (AID 1296009). Further: nearly all actives have a fitted effect of over 60% in size. The following applies: MCC and control cell lines, CellTiter-Glo viability, 72 h; series mostly up to 46 µM. In outline: (§1)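 Luminescence from CellTiter-Glo, read 10 min after addition at room temperature, reported viability following a 72 hr, 37 degree celsius treatment with NPC or MIPE compounds in titration; values normalized to plate controls.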
(In general: qHTS replaces the single test concentration by a dilution series.)

Experiment [2] relates to MCC-26. The description is as above. The following applies: MCC and control cell lines, CellTiter-Glo viability, 72 h; series mostly up to 46 µM. In outline:
as §1
In general terms: In ATP-based viability assays light output follows the ATP content of the culture.

Experiment [3] deals with MKL-1. The description is as above. The following applies: MCC and control cell lines, CellTiter-Glo viability, 72 h; series mostly up to 46 µM. The method in brief:
as §1

Experiment [4] concerns MKL-2. Described as above. Particulars: MCC and control cell lines, CellTiter-Glo viability, 72 h; series mostly up to 46 µM. The method in brief:
as §1

For experiment [5], the system named is UISO. The experiment is described as above. Particulars: MCC and control cell lines, CellTiter-Glo viability, 72 h; series mostly up to 46 µM. In outline: as §1
In experiment [6] the test system is WaGa. Described as above. The following applies: MCC and control cell lines, CellTiter-Glo viability, 72 h; series mostly up to 46 µM. The method in brief:
as §1

In experiment [7] the test system is C33A. Description: Primary qHTS to identify gynecologic anti-cancer compounds using libraries of approved drugs and bioactive compounds (AID 1345084). Further: nearly all actives have a fitted effect of over 55% in size. The following applies: Gynecologic cancer cell panel viability, ATPlite luminescence, 48 h; series mostly up to 57.5 µM. The method in brief: (§2)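 48 h compound exposure at 37 C, 5% CO2; five-point qHTS. ATPlite luminescence readout of cell ATP.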

The test system of experiment [8] is CAOV3. The experiment is described as above. Particulars: Gynecologic cancer cell panel viability, ATPlite luminescence, 48 h; series mostly up to 57.5 µM. The method in brief:
as §2

Experiment [9] concerns CASKI. The description is as above. Particulars: Gynecologic cancer cell panel viability, ATPlite luminescence, 48 h; series mostly up to 57.5 µM. In outline:
as §2

Experiment [10] concerns Es-2. Described as above. The following applies: Gynecologic cancer cell panel viability, ATPlite luminescence, 48 h; series mostly up to 57.5 µM. The method in brief: as §2
The subject of experiment [11] is HeLa. The description is as above. The following applies: Gynecologic cancer cell panel viability, ATPlite luminescence, 48 h; series mostly up to 57.5 µM. In outline:
as §2

Experiment [12] has as its system Hek293T. Described as above. The following applies: Gynecologic cancer cell panel viability, ATPlite luminescence, 48 h, control line for the selectivity index; series mostly up to 57.5 µM. The method in brief: as §2
The test system of experiment [13] is JEG-3. The description is as above. Particulars: Gynecologic cancer cell panel viability, ATPlite luminescence, 48 h; series mostly up to 57.5 µM. In outline: as §2
Experiment [14] relates to OV90. The experiment is described as above. Particulars: Gynecologic cancer cell panel viability, ATPlite luminescence, 48 h; series mostly up to 57.5 µM. In outline:
as §2

Experiment [15] has as its system PA-1. The description is as above. Particulars: Gynecologic cancer cell panel viability, ATPlite luminescence, 48 h; series mostly up to 57.5 µM. In outline: as §2
Experiment [16] concerns Tov-21-G. The description is as above. The following applies: Gynecologic cancer cell panel viability, ATPlite luminescence, 48 h; series mostly up to 57.5 µM. In outline: as §2
In experiment [17] the test system is Tov112D. Described as above. The following applies: Gynecologic cancer cell panel viability, ATPlite luminescence, 48 h; series mostly up to 57.5 µM. The method in brief:
as §2

Experiment [18] is described as follows: Drug repurposing screens with cells derived from glioblastoma tumor samples (AID 1345199). Further: nearly all actives have a fitted effect of over 40% in size. The following applies: GBM patient neurospheres viability, ATP luminescence, 48 h. In outline:
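Primary testing used CD133+ neurospheres from four GBM patients, seven concentrations, 48 h exposure and ATP-based viability; confirmation added three slower-growing patient lines.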

The subject of experiment [19] is SKOV3. Nature of the experiment: Primary qHTS to identify gynecologic anti-cancer compounds using libraries of approved drugs and bioactive compounds (AID 1345084). Further: nearly all actives have a fitted effect of over 55% in size. Particulars: Gynecologic cancer cell panel viability, ATPlite luminescence, 48 h; series mostly up to 57.5 µM. In outline: as §2
In experiment [20] the test system is NIH3T3. Nature of the experiment: qHTS assay to identify novel small-molecules to repurpose for Merkel cell carcinoma treatment (AID 1296009). Further: nearly all actives have a fitted effect of over 60% in size. The following applies: MCC and control cell lines, CellTiter-Glo viability, 72 h; at 44.8 µM (top of the series) unless noted. The method in brief: as §1
[21] abbreviates: at 45.9 µM (top of the series), tumour line B.
[22] abbreviates: at 45.9 µM (top of the series), tumour line D.
The mark [23] stands for this setting: at 46 µM (top of the series), tumour line A.
On the % scale 0 is the no-effect control and ±100 the full control effect; potency means the concentration at half of the fitted maximal effect.

Take `CN1C(=O)CCS(=O)(=O)C1c1ccc(Cl)cc1` (stereo not drawn): the molecule was classed as inactive in [1], in experiment [8], in experiment [9], in [12] and in experiment [13]. In addition, the Potency result in experiment [2], in experiment [3], in [4], in [5], in experiment [6] and in [7] was “inactive” in each case. Besides, the Potency result in [10], in experiment [11], in experiment [14], in [15], in experiment [16] and in experiment [17] was “inactive” each time. Further, the activity, negative = cell killing in experiment [18] (setting [21]) is -12.1% and -22.6%; in [18] (setting [22]), -13.6% and -16.2%; in [18] (setting [23]), -23.1% and -4.54%.
`C[C@]12CCC(=O)C=C1CC[C@@H]1[C@@H]2CC[C@]2(C)C(=O)CC[C@@H]12`: the molecule was classed as inactive in experiment [1], in experiment [8], in experiment [9], in experiment [12], in experiment [13] and in experiment [19]. Moreover, the Potency entry in experiment [2], in experiment [3], in experiment [4], in experiment [7], in experiment [10] and in experiment [14] was “inactive” throughout. The Potency result in experiment [16] and in [17] was “inactive” throughout. Besides, in [18] (setting [21]), the activity, negative = cell killing is -22.1%. Moreover, the Potency in experiment [18] (tumour line A) was 10 µM (active).
Regarding `CC(=O)NC1CCSC1=O` (stereo not drawn), the molecule was called inactive in experiment [1], in experiment [9], in [12], in [13] and in experiment [19]. In addition, the Potency entry in experiment [2], in [3], in experiment [5], in experiment [6], in [7] and in [10] was “inactive” throughout. Further, the Potency result in [11], in experiment [14], in [15], in experiment [16] and in experiment [17] was “inactive” in each case. For the same molecule, the activity, negative = cell killing is -5.98% in experiment [18] (at 21.2 µM (top of the series), tumour line B); 7.84% in [18] (at 21.2 µM (top of the series), tumour line D); -12.3% in experiment [18] (at 21.3 µM (top of the series), tumour line A); -16.4% in [18] (setting [21]); -12.7% in experiment [18] (setting [22]).
On to `C[C@]12CC[C@H]3[C@@H](CCC4=CC(=O)CC[C@@H]43)[C@@H]1CC[C@@H]2OC(=O)CCC1CCCCC1`, for which the molecule was called inactive in [1], in experiment [20], in experiment [8], in experiment [9], in experiment [12] and in experiment [13]. In addition, the molecule was classed as inactive in experiment [19]. In addition, the Potency result in experiment [2], in experiment [3], in experiment [7], in experiment [10], in experiment [14] and in experiment [15] was “inactive” throughout. The Potency entry in experiment [16] and in experiment [17] was “inactive” each time. The Potency is 18.8 µM (active) in experiment [6] and 11.2 µM (active) in experiment [11].
Consider `COC(=O)C(Cl)C(=O)OC`, for which the result in [1], in [9], in experiment [12], in experiment [13] and in experiment [19] was inactive. The Potency entry in experiment [2], in experiment [3], in experiment [4], in [5], in experiment [6] and in experiment [7] was “inactive” in each case. Besides, the Potency entry in experiment [10], in experiment [11], in experiment [14], in [15], in [16] and in [17] was “inactive” each time. The activity, negative = cell killing in experiment [18] (setting [21]) is -9.36%; in experiment [18] (setting [22]), -17%; in [18] (setting [23]) it was -23.7%.
In the case of `CCCCCCCCCC(=O)O[C@H]1CC[C@H]2[C@@H]3CCC4=CC(=O)CC[C@@H]4[C@H]3CC[C@]12C`, the molecule was called inactive in experiment [1], in experiment [8], in experiment [9], in experiment [12], in experiment [13] and in experiment [19]. In addition, the Potency result in experiment [2], in experiment [3], in experiment [4], in experiment [5], in experiment [7] and in experiment [10] was “inactive” in each case. The Potency result in experiment [11], in experiment [14], in experiment [15], in experiment [16] and in [17] was “inactive” in each case. The activity, negative = cell killing in experiment [18] (setting [21]) is -3.32%; in experiment [18] (setting [22]), -5.94%.

Source of the values: PubChem BioAssay (NCATS).
